Data from PubChem BioAssay.

test: JC-1 mitochondrial potential readout, lung cancer cells – cell-based, A549, JC-1 fluorescence, basal, 24 h, 100 nL, profiling panel (AID 1138); settings: higher = more signal;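 note: A549 lung adenocarcinoma cells under basal conditions with no added stimulus; test concentration not given here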

SMILES	z-score
O=C1O[C@H](c2ccccc2)[C@H](c2ccccc2)N2[C@H]1[C@@H](C(=O)N1CCN(c3ncccn3)CC1)[C@]1(C(=O)Nc3ccccc31)[C@H]2c1ccc(OCCO)cc1	-0.442
C=CCNC(=O)[C@@H]1[C@H]2C(=O)O[C@H](c3ccccc3)[C@H](c3ccccc3)N2[C@H](c2ccc(OCCO)cc2)[C@@]12C(=O)Nc1ccccc12	0.253
CC(C)C[C@@H]1NC(=O)[C@@H]2C[C@H](C(=O)NCCCCCC[N+](C)(C)C)[C@H](c3ccc(O)cc3)N2C1=O	-0.158
CCCC[C@H]1OB(O)C[C@H]2C1=C(C)C[C@H]1C(=O)N(Cc3ccccc3)C(=O)[C@H]12	0.625
COc1ccc(C#Cc2ccc3c(c2)[C@]2(C(=O)N3)[C@H](C(=O)NC[C@H](O)c3ccccc3)[C@H]3C(=O)O[C@H](c4ccccc4)[C@H](c4ccccc4)N3[C@@H]2c2ccc(OCCO)cc2)cc1	-1.96
COCCOC(=O)N1C(=O)[C@@]2(c3cc(C#CCNC(N)=O)ccc31)[C@H](c1ccc(O)cc1)N1[C@H](c3ccccc3)[C@H](c3ccccc3)OC(=O)[C@H]1[C@@H]2C(=O)Nc1nc2ccccc2s1	-1.91
COC(=O)[C@@]1(Cc2ccccc2)[C@H]2c3cc(C(=O)N4CCCC4)n(Cc4ccc(C)o4)c3C[C@H]2CN1C(=O)c1ccccc1	0.337
COc1cc2c(cc1OC)CN(C(=O)[C@@H]1[C@H]3C(=O)O[C@H](c4ccccc4)[C@H](c4ccccc4)N3[C@H](c3ccccc3OCCO)[C@@]13C(=O)Nc1ccc(C#CCNC(N)=O)cc13)CC2	-0.864
COC(=O)[C@@]1(Cc2ccc(OC)cc2)[C@H]2c3cc(C(=O)N(C)C)n(Cc4c(OC)[nH]cc(C)c4=O)c3C[C@H]2CN1C(=O)c1ccccc1	0.539
COCCOC(=O)N1C(=O)[C@@]2(c3cc(C#CCCO)ccc31)[C@H](C(=O)NC[C@H](O)c1ccccc1)[C@H]1C(=O)O[C@H](c3ccccc3)[C@H](c3ccccc3)N1[C@@H]2c1ccc(O)cc1	-0.319
COC(=O)[C@]1(Cc2ccccc2N=[N+]=[N-])N=C(c2ccc(OCCCO)cc2)O[C@@H]1c1ccccc1N=[N+]=[N-]	-0.856
[N-]=[N+]=NCc1ccccc1[C@@H]1OC(c2ccc(OCCCO)cc2)=N[C@]1(Cc1ccccc1N=[N+]=[N-])C(=O)NCc1ccccc1	0.249
Cc1ccc(S[C@]2(C(=O)NC3CC3)CC(=O)N(C3CCCCC3)[C@@H]2c2ccc(CO)cc2I)cc1	1.69
CC(C)NC(=O)[C@@H]1c2ccccc2C(=O)N(Cc2ccccc2)[C@H]1c1ccc(CO)cc1	0.484
[N-]=[N+]=NCc1ccccc1[C@H]1OC(c2ccc(OCCCO)cc2)=N[C@@]1(CCS(=O)(=O)c1ccccc1)C(=O)N1CCOCC1	-0.988
COc1cc(C(O)C2C=CC3C(=O)N(c4ccccc4)C(=O)C3N2Nc2ccc(C#N)cc2)cc(OC)c1OC (stereo unspecified)	0.142
O=C1C2C=CC(C(O)c3ccc(B(O)O)cc3)N(Nc3ccccc3)C2C(=O)N1c1ccccc1 (stereo unspecified)	-1.4
NCCCCCCNC(=O)[C@H]1C[C@H]2C(=O)NCC(=O)N2[C@H]1c1cccc(OCCO)c1	1.85

SMILES	z-score
COc1cccc(C(=O)O[C@H]2CC[C@]3(C)C4=C(CCC3C2(C)C)[C@]2(C)CC[C@H]([C@H](C)CCCC(C)C)[C@@]2(C)CC4)c1 (stereo partly specified)	0.434
CCOC(=O)C[C@H]1[C@H](OC(=O)Cc2ccc3c(c2)OCO3)[C@@H](NC(=O)c2ccc(-c3ccccc3)cc2)c2cc(OCCCO)ccc2N1C(=O)c1ccccc1	2.42
O=C1OCCC=C[C@H]2OC34C=CCN(Cc5ccccc5)C(=O)[C@H]3N(CCCCCO)C(=O)[C@@H]4C12 (stereo partly specified)	0.758
CS(=O)(=O)CCOC(=O)C1=CC(CCCO)=CC(c2cccs2)N(Cc2cc3c(cc2Br)OCO3)C=C1C(=O)OCCS(C)(=O)=O (stereo unspecified)	1.26
O=C1O[C@@H](c2ccccc2)[C@@H](c2ccccc2)N2[C@@H](c3ccc(OCCO)cc3)[C@]3(C(=O)Nc4ccc(C#CC5=CCCCC5)cc43)[C@@H](C(=O)O)[C@H]12	-2.48
C=CC[C@@]1(C(=O)NCC(O)CO)N=C(c2ccc(OCCCO)cc2)O[C@@H]1c1ccccc1N=[N+]=[N-] (stereo partly specified)	-0.921
NC(=O)NCC#Cc1ccc2c(c1)[C@]1(C(=O)N2)[C@H](C(=O)NC[C@H](O)c2ccccc2)[C@H]2C(=O)O[C@H](c3ccccc3)[C@H](c3ccccc3)N2[C@@H]1c1ccc(O)cc1	-2.34
CC(=O)NCCCC[C@@H]1NC(=O)[C@H]2C[C@@H](C(=O)NCCCCCC[N+](C)(C)C)[C@@H](c3cccc(OCCO)c3)N2C1=O	-1.12
COC(=O)[C@@]1(Cc2ccc(F)cc2)[C@H]2c3cc(C(=O)N(C)C)n(CCc4ccccn4)c3C[C@H]2CN1C(=O)c1ccccc1	-0.201
CN(C)CCCNC(=O)[C@@]1(Cc2ccccc2I)c2ccccc2C(=O)N(Cc2ccccc2C(F)(F)F)[C@H]1c1ccc(CO)cc1	0.117
NC(=O)NCC#Cc1ccc2c(c1)[C@]1(C(=O)N2)[C@H](C(=O)N2CCCCCCC2)[C@H]2C(=O)O[C@H](c3ccccc3)[C@H](c3ccccc3)N2[C@@H]1c1ccc(OCCO)cc1	-1.62
O=C(O)[C@@]1(Cc2ccccc2)N=C(c2ccc(OCCCO)cc2)O[C@H]1c1ccccc1	0.593
CCOC(=O)C1=CCC(c2ccc([N+](=O)[O-])cc2)N(S(=O)(=O)c2ccc(C)cc2)C1 (stereo unspecified)	1.15
COCCOC(=O)N1C(=O)[C@@]2(c3cc(C#CCCO)ccc31)[C@H](c1ccc(O)cc1)N1[C@H](c3ccccc3)[C@H](c3ccccc3)OC(=O)[C@H]1[C@@H]2C(N)=O	-0.444
COc1ccc(C(O)C2C=CC3C(=O)NC(=O)C3N2Nc2ccccn2)cc1OCc1ccccc1 (stereo unspecified)	1.73
O=C1OCC=C[C@H]2OC34C=CCN(c5ccc6ccccc6c5)C(=O)[C@H]3N(CCCO)C(=O)[C@@H]4[C@@H]12 (stereo partly specified)	-0.506
CCC[C@@H]1C=C(C(=O)O)[C@H](c2ccc(C)cc2)N1S(=O)(=O)c1ccc(C)cc1	-0.564
COC(=O)c1ccc(C23CC2(C(NP(=O)(c2ccccc2)c2ccccc2)c2ccccc2)C3)cc1 (stereo unspecified)	2.44
